Results reported in PubChem BioAssay AID1159606 (Sanford-Burnham Center for Chemical Genomics, 2016).
Out of some 360,000 compounds screened, about 7,300 (2%) were called active. Cut-off read from the data, not from the text of the source: active = inhibition above about 50%; inactive = the rest. The list comes from a sample in which actives are over-represented; it also holds similar structures and randomly drawn compounds.

experiment: blockers of TWEAK-induced Fn14 reporter activity – luciferase reporter cells, uHTS, primary screen (AID 1159606); settings: TWEAK-stimulated Fn14 reporter cells, luciferase luminescence, 8 h; at 10 µM; active compounds read high

inhibition, active:
O=c1c2c(nc3cc(-c4cccc(Cl)c4)[nH]n13)CCCC2 75.5%
COc1cccc(/C=C/C(=O)OCC(=O)N2CCN(c3ccccc3)CC2)c1 77.7%
Cc1cccc(NC(=S)NCc2ccc3[nH]c4c(c3c2)CCCC4)c1 70.9%
Cc1ccc(S(=O)(=O)N(CC(=O)Nc2cccc([N+](=O)[O-])c2)Cc2ccc(Cl)cc2)cc1 51.2%
CC(Nc1nc(C(F)(F)F)nc2ccccc12)c1cccs1 (stereo not given) 60.9%
COc1cccc(/C=C/c2ccc3ccccc3n2)c1OC(C)=O 86.8%
COc1ccc(C(=O)NC2CCCc3c2cnn3-c2cccc(C)c2C)c(OC)n1 (stereo not given) 57.5%
O=c1oc(/C=C/c2ccccc2)nc2ccccc12 55.3%
O=C(Nc1ccc(Cl)cc1)Nc1ccc(C(=O)N2CCOCC2)cc1 79%
CCOC(=O)C(NS(=O)(=O)c1ccc(C)cc1)(C(F)(F)F)P(=O)(OCC(C)C)OCC(C)C (stereo not given) 56.7%
N/C(=N\OC(=O)Cc1ccc([N+](=O)[O-])cc1)c1ccccn1 69.1%

inhibition, inactive:
COc1ccc(N(C(=O)c2snc(C(N)=O)c2N)C(C(=O)NC2CCCC2)c2ccc(C)o2)c(OC)c1 (stereo not given) 22.4%
O=C(Nc1nnc(-c2ccc(F)cc2)s1)c1c(F)cccc1Cl 5.11%
COc1cc(NC(=S)N2CCCC(C)C2)c(OC)cc1Cl (stereo not given) 12.8%
O=C(NNC(=O)c1cccc(S(=O)(=O)Nc2ccc(Cl)cc2)c1)c1ccc(=O)[nH]c1 12.3%
O=C1CC(NNc2ccccc2)C(=O)N1c1cccc(Cl)c1 (stereo not given) 15.1%
COCCNC(=O)c1ccccc1-c1nc(-c2ccccc2Cl)no1 -18.8%
O=C(CN1CCN(S(=O)(=O)c2ccc(Br)cc2)CC1)Nc1ccccc1C(=O)c1ccccc1 -6.36%
CC(C)(C)c1ccc(/C=C/C(=O)NCCCn2ccnc2)cc1 13.5%
CC1COc2ccccc2N1C(=O)c1ccc(F)cc1 (stereo not given) 0.29%
O=C(Nc1ccccn1)C1CCN(S(=O)(=O)c2ccccc2)CC1 -18.5%
Cc1onc(-c2ccccc2Cl)c1C(=O)OCc1nnc(-c2ccccc2)o1 -0.22%
O=C(Nc1ccc2c(c1)CCC2)c1cccc(S(=O)(=O)Nc2ccccc2Cl)c1 25.9%
O=S1(=O)C[C@@H](N2CCN(CCO)CC2)[C@H](COCc2ccccc2)N1 7.64%
FC(F)(F)c1cc(C(F)(F)F)c2ccc(N3CCN(c4ccccc4)CC3)nc2n1 -12.2%
CCN(C(=O)CSc1nnnn1-c1ccccc1OC)C1CCS(=O)(=O)C1 (stereo not given) 3.05%
CCCCCc1c(Cc2ccccc2)ncn1CCc1ccccc1OC 24.1%
Cc1cn(C2C=CC(CO)O2)c(=O)[nH]c1=O (stereo not given) -1%
CCCc1ccc(OCCNC(=O)c2ccccc2Br)cc1 -12.5%
Cc1noc(C)c1COC(=O)Cn1c(C)nc2ccccc21 -13%
COC(=O)c1ccc(Nc2ncnc3sccc23)cc1 -10.3%
CC1=NN(c2cccc(Cl)c2)C(=O)C12CC(C)=C(C)CS2 (stereo not given) -6.06%
COc1cccc2cc(C(=O)N(C)C)c(=O)oc12 0.46%
CCOc1ccc(NC(=O)C2CCCN(C(=O)Nc3ccccc3)C2)cc1 (stereo not given) -2.21%
Cc1ccc(-c2c[n+](=O)c3c(n2[O-])CCC3)cc1 -2.42%
Cc1ccc2c(c1)N(CCCC(=O)NCc1cccnc1)C(=O)CO2 7%
COc1ccc(-n2nnnc2SCC(=O)NCc2cccs2)cc1 -2.38%
Nc1ccc(S(=O)(=O)Nc2nccc(/C=C/c3ccc(Br)s3)n2)cc1 -5.92%
O=C(Nc1ccc(S(=O)(=O)N2CCCCCC2)cc1)c1c(F)cccc1F 2.17%
CCc1nccn1CCC(=O)N1CCCC(N2CCN(c3ccccc3F)CC2)C1 (stereo not given) -3.5%
CC(=O)Nc1ccc(C=CC(=O)c2ccc([N+](=O)[O-])cc2)cc1 5.86%
COc1ccc(C(=O)NC(C)CCc2ccccc2)c(OC)c1 (stereo not given) -8.93%
COc1cccc(C(=O)N/N=C(\C)c2cccc(NC(=O)c3ccc(F)cc3)c2)c1OC -20%
CCCNCc1cc(OCC)c(OCC(=O)Nc2ccccc2)cc1Br 3.35%
CC(=O)c1ccc(-c2cnc3c(NC=O)cc(-c4cccc(NS(C)(=O)=O)c4)cn23)cc1 -8.7%
Cc1cc(-c2nnc(SCC(=O)Nc3ccc(F)cc3)n2N)n[nH]1 1.35%
O=C1NC[C@H](Cc2ccc(O)cc2)N(C[C@@H]2CCCN2C[C@H](Cc2ccccc2)N2C[C@H](Cc3ccccc3)N(CC3CCCCC3)C(=O)C2=O)C1=O -9.41%
O=C(COC(=O)CCc1nc2ccccc2c(=O)[nH]1)Nc1ccc(N2CCOCC2)cc1 -0.73%
CCOc1ccc2c(c1)c(=O)c(S(=O)(=O)c1ccc(C)cc1)cn2CC -0.17%
COc1ccccc1OCCCC(=O)Nc1ccc2c(c1)OCCO2 -33.3%
CCCCc1c(-c2ccc(Br)cc2)ncn1CCc1ccccc1OC 38.9%
CNC(=O)C1CN(C(=O)c2cccc(S(=O)(=O)N3CCc4ccccc43)c2)c2ccccc2O1 (stereo not given) 11.3%
O=C(Nc1c(Br)cc2c(c1Br)Cc1cc([N+](=O)[O-])ccc1-2)C(Cl)Cl -30.1%
Cc1ccc(-c2csc(NC(=O)C3=COCCO3)n2)cc1C 1.4%
CCCc1ccc(-c2c(C)sc(NC(=O)c3ccnn3C)c2C#N)cc1 13.3%
O=C(NC1CC1)c1ccc(-c2ccccc2)cc1 -4.49%
CC(=O)C12CC(C)=C(C)CC1CC1C3CCC4=CC(=O)CCC4(C)C3CCC12C (stereo not given) -12.9%
C=CCC[C@@H](Cc1ccc(F)cc1)C(=O)O[C@H](CNC(=O)[C@H](CC=C)CC(=O)N(CCO)Cc1ccccc1)c1ccccc1 36.5%
CCOc1ccc(Br)cc1S(=O)(=O)N1CCC(C(=O)O)CC1 0.18%
Cc1ccc(C)c(NC(=O)CN(C)C(=O)c2ccc3ncsc3c2)c1 1.46%
